Records with an inconclusive call do not appear. Activity calls are given as the source filed them. Calls come from the whole dose curve; as a rule, active = well fitted cell-killing curve with a large enough effect in the repeat runs; inconclusive = weak or mixed curves, or effect the other way; inactive = flat fitted curve, though single readings scatter.
% is set by controls: 0 for no effect and ±100 for the full control effect.

The assay in a line: qHTS assay to identify small molecule that activate the aryl hydrocarbon receptor (AhR) signaling pathway - cell viability counter screen (AID 743086).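 Note: HepG2 liver cells carrying the AhR DRE luciferase reporter; nearly all actives have a fitted effect of over 45% in size.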 To be noted: HepG2-AhR-luc viability, CellTiter-Fluor, 24 h; series mostly up to 70.3 µM. The text has this: U.S. Tox21 Program National Center for Advancing Translational Sciences [NCATS] NIH Chemical Genomics Center [NCGC] U.S. Environmental Protection Agency [EPA] National Institutes of Environmental Health Sciences [NIEHS] National Toxicology Program [NTP] U.S. Food and Drug Administration [FDA] Tox21 Assay overview: The Aryl hydrocarbon Receptor (AhR), a member of the family of basic helix-loop-helix transcription factors, is crucial to adaptive responses to environmental changes. AhR mediates cellular responses to environmental pollutants such as aromatic hydrocarbons through induction of phase I and II enzymes but also interacts with other nuclear receptor signaling pathways A cell based HepG2-AhR-luc assay (HG2L7.5c1 cell line, developed by Dr. Michael S. Denison, University of California at Davis) was used to assess the activation of AhR. HepG2 (human hepatocellular carcinoma) cells were stably transfected with an Ah receptor-responsive firefly luciferase reporter gene plasmid containing 20 dioxin responsive elements and luciferase reporter gene. Increased luciferase activity can be used to identify the compounds that induce AhR activation. The cytotoxicity of the compounds screened against the HepG2-AhR-luc cell line was tested in parallel by measuring the cell viability using CellTiter-Fluor assay in the same wells.
Tox21 Assay Protocol Summary: 4000 cells in 5 uL/well were dispensed into white wall/solid bottom 1536-well plates using a Multidrop Combi (Thermo Fisher Scientific Inc., Waltham, MA) dispenser. After the assay plates were incubated at 37C for 5 h, 23 nL of compound or DMSO vehicle was transferred to the assay plates by a pintool station (Kalypsys, San Diego, CA). The plates were incubated at 37C for 24 hr. For cell viability measurement, 1 ul/well of CellTiter-Fluor reagent (Promega, Madison, WI) was added into the assay plates using a Flying Reagent Dispenser (FRD) (Aurora Discovery, CA),and then the assay plates were incubated at 37C for 30 min. The fluorescence intensity in the plates was measured using a ViewLux plate reader (PerkinElmer, Shelton, CT), followed by the addition of 4 uL of ONE-Glo Luciferase Assay reagent (Promega) using an FRD (Aurora Discovery). After the assay plates were incubated at room temperature for 30 min, luminescence intensity was measured using a ViewLux plate reader (Perkin Elmer).
A general note: qHTS replaces the single test concentration by a dilution series.
`Cc1cccc(N)n1`: the result was inactive.
With `CC(=O)Nc1ccc(S(=O)(=O)Nc2cc(C)on2)cc1`, the molecule was classed as inactive.
The same measure, in the same setting: the entry for `COc1cc(NS(=O)(=O)c2ccc(N)cc2)ncn1` is “inactive”.
Regarding `c1cc2ccc3ccc4ccc5cccc6c(c1)c2c3c4c56`, the viability change, negative = cytotoxic was 13.2% [at 3.79 µM] (inactive).
For the molecule `N#CC1(N)CCCCC1`, the outcome was inactive.
Same read-out and setting: the entry for `c1coc(Cn2cccc2)c1` is “inactive”.
The same measure, in the same setting: the entry for `C=CC(=O)OCCOCCOCC` is “inactive”; for `Nc1cc(S(=O)(=O)O)ccc1O` it is “inactive”; for `CCCCOCCCC` it is “inactive”.
On the same count and under the same terms, the entry for `O=c1[nH]c(=O)c2cn[nH]c2[nH]1` is “inactive”.
`CC(C)(O)CCCC1=CCC(C=O)CC1` (stereo not given): the result was inactive.
On the same count and under the same terms, the entry for `C/C=C(\C)C(=O)OC/C=C(\C)CCC=C(C)C` is “inactive”.
The same measure, in the same setting: the entry for `CC(=O)SCC(CC(=O)c1ccc(C)cc1)C(=O)O` (stereo not given) is “inactive”; for `CCCC(=O)OC` it is “inactive”.
Still for that read-out and setting: the entry for `CCO[Si](CC(C)C)(OCC)OCC` is “inactive”; for `CCN(CC)CC` it is “inactive”; for `CCCCCCCCCCCCCC(=O)OCC` it is “inactive”.
As for `N=C(N)S(=O)O`, the molecule was classed as inactive.
Still for that read-out and setting: the entry for `C=CCCCCCCCCOC(C)=O` is “inactive”; for `CCCC(=O)C(CC)Sc1ccoc1C` (stereo not given) it is “inactive”; for `O=C1c2ccccc2C(=O)N1CO` it is “inactive”.
On the same count and under the same terms, next, `C[C@@H]1NC(=O)[C@@H](N)CNC(=O)[C@H](C2CCNC(N)=N2)NC(=O)/C(=C/NC(N)=O)NC(=O)[C@H](CNC(=O)C[C@@H](N)CCCN)NC1=O` (stereo not given in full): “inactive”.
On to `CCCCCCCOC(C)=O`, for which the call was inactive.
On the same count and under the same terms, the entry for `CC(C)(C)c1ccc(N)cc1` is “inactive”.
Same read-out and setting: the entry for `O=C1CC2(CCCC2)CC(=O)N1CCNCC1COc2ccccc2O1` (stereo not given) is “inactive”; for `C=CCCCCCCCCCCCCCC` it is “inactive”; for `CC(C)=CCC/C(C)=C\C#N` it is “inactive”.
The same measure, in the same setting: the entry for `Cc1ccc2cccnc2c1` is “inactive”; for `CC/C=C\CCOC(=O)c1ccccc1` it is “inactive”.
Turning to `CN(C)c1ccncc1`, the molecule was called inactive.
Still for that read-out and setting: the entry for `CC[C@@]1(c2ccccc2)NC(=O)N(C)C1=O` is “inactive”.
Same read-out and setting: the entry for `C=COCCCCO` is “inactive”; for `CC1(C)C(=O)C(C)(C)C1=O` it is “inactive”; for `CCCCCCCCS(=O)(=O)O` it is “inactive”.
The same measure, in the same setting: the entry for `CCCC(C)C(O)CC` (stereo not given) is “inactive”; for `Cc1ccc2ccccc2n1` it is “inactive”; for `CC(=O)SC[C@@H](C)C(=O)N1CCC[C@H]1C(=O)N[C@@H](Cc1ccccc1)C(=O)O` it is “inactive”.
`C/C(Cl)=C/CCl`: the molecule was classed as inactive.
Turning to `O=CN1CCCCC1`, the molecule was called inactive.
Same read-out and setting: the entry for `COC(=O)C(c1ccccc1Cl)N1CCc2sccc2C1` (stereo not given) is “inactive”.

The values above are taken from PubChem BioAssay (Tox21).
